GalR3 antagonist: antagonists of human GalR3. inhibition, % at 3 µM. 0.44% of 360,000 active. AID 651719. HEK293 GalR3-CNG cAMP membrane potential fluorescence; galR3 body fused to GalR1 C-terminus;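 active = inhibition above the screen-wide average plus 3 SD, cut at about 13% in these data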;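 note: forskolin and galanin both at EC90 stimulate the cells; cAMP rise reported by CNG channel membrane potential dye signal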
NCOA3 inh: inhibits human SRC3 coactivator. HEK293 GAL4-SRC3 luciferase reporter, luminescence. inhibition, % at 3.6 µM. 0.17% of 360,000 active. Q9Y6Q9;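 active = inhibition above a per-campaign cutoff, the mean of all compounds plus 3 SD, cut at about 60% in these data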;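 note: higher means less SRC3-driven luciferase light from the GAL4 reporter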
LRH-1 inv ag: inverse agonists of human LRH-1 (NR5A2) | 0.13% of 360,000 active | inhibition, % at 3.6 µM | HEK293T StAR-luciferase reporter, LRH-1 transfected, 24 h | O00482;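 active = inhibition above the mean inhibition of all tested compounds plus 3 SD, cut at about 73% in these data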
Target sequence (O00482 whole entry, looked up): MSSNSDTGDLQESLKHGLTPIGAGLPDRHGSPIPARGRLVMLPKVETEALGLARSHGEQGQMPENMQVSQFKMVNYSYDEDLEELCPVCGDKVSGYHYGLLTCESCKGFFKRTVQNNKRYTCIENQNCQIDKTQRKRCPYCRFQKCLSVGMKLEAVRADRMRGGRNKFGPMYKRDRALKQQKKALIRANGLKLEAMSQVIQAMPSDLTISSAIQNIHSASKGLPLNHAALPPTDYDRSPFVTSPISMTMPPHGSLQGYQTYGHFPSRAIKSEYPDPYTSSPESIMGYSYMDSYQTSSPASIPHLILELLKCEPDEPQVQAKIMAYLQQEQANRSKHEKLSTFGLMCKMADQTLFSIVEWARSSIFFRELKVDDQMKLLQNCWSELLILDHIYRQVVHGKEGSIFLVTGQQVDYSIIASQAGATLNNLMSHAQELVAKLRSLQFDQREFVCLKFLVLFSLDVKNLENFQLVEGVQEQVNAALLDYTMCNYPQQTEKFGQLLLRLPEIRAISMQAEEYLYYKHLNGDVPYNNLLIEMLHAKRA
COUP-TFII inh: NR2F2 (human) inhibition, primary screen | HEK293T NGFI-A luciferase reporter, luminescence | inhibition, % at 8.6 µM | 0.7% of 370,000 active;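 active = inhibition above a per-plate cutoff, mean inhibition of test wells between control levels plus 3 SD, cut at about 38% in these data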;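 note: cells cotransfected with COUP-TFII expression vector driving the NGFI-A reporter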
NCOA2 inhibitor: inhibits human steroid receptor coactivator 2; Q15596; HEK293 GAL4-SRC2 luciferase reporter, luminescence; inhibition, % at 9 µM; 0.17% of 370,000 active;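 active = inhibition above the mean inhibition of all tested compounds plus 3 SD, set per campaign, cut at about 52% in these data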
SRC1 inh: inhibitors of human steroid receptor coactivator 1 (SRC1) | 0.12% of 360,000 active | Q15788 | inhibition, % at 3.6 µM | HEK293 GAL4-SRC1 luciferase reporter, luminescence;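 active = inhibition above the campaign mean plus 3 SD, with each screening campaign given its own cutoff, cut at about 60% in these data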
Of the large screens only hits and unclear results are named; the others gave an inactive call. Sampled rows, rich in hits. Any-hit rate of the full collection: about 1.1%.

COC(=O)[C@]12C[C@H](CC(=O)NCc3ccc(OC)c(OC)c3)C(=O)N(Cc3ccco3)C1=C[C@H](C(C)C)O[C@@H]2C1CC1	none (no result: GalR3 antagonist, NCOA3 inh, LRH-1 inv ag, SRC1 inh)
COc1ccc(C(=O)Nc2nc3ccccc3s2)c(OC)c1	NCOA3 inh 91, LRH-1 inv ag 93, COUP-TFII inh 99, NCOA2 inhibitor 93, SRC1 inh 89
CN(C)CC1CCC/C(=C\c2ccc(OC(=O)c3ccc(Cl)cc3)cc2)C1=O (configuration not stated)	SRC1 inh 67
O=C1CCCc2oc3c(cc(NS(=O)(=O)c4ccc5c6c(cccc46)C(=O)N5)c4ccccc43)c21	GalR3 antagonist 41
CCN(CC(=O)Nc1ccc(OC)cc1)C(=O)CSCC(=O)Nc1cc(C)on1	NCOA3 inh 79
CC[C@@]1(O)C(=O)OCc2c1cc1n(c2=O)Cc2cc3c(N)cccc3nc2-1	NCOA3 inh 73, LRH-1 inv ag 91
CN(C(=O)CNC(=O)c1ccccc1OCC(=O)Nc1ccc(Br)cc1)c1ccccc1	none (no result: GalR3 antagonist, NCOA3 inh, LRH-1 inv ag, SRC1 inh)
COC(=O)C1=C(C)N(CCCC(=O)O)C(=O)NC1c1ccccc1OS(=O)(=O)c1ccccc1[N+](=O)[O-] (configuration not stated)	none
C[C@@H]1COc2cc(Br)ccc2S(=O)(=O)N1Cc1cn(Cc2ccc(Cl)cc2)nn1	none (no result: GalR3 antagonist, NCOA3 inh, LRH-1 inv ag, SRC1 inh)
O=c1[nH]c(=O)n(C2C[C@H](O)[C@@H](CO)O2)cc1C(F)(F)F (some centres not stated)	NCOA3 inh 72.5, SRC1 inh 74.6
Cc1cc(C)cc(NC(=O)N2CCC(c3nc4ccc(Cl)cc4[nH]3)CC2)c1	none (no result: GalR3 antagonist, NCOA3 inh, LRH-1 inv ag, SRC1 inh)
O=C(N/N=C/c1c(O)ccc2ccccc12)c1[nH]ncc1Br	NCOA3 inh 67.3
Cc1c(C)n(Cc2ccc(-c3ccccc3C(=O)O)cc2)c2ccc(C(=O)N[C@@H](C)c3ccc([N+](=O)[O-])cc3)cc12	none (no result: GalR3 antagonist, NCOA3 inh, LRH-1 inv ag, SRC1 inh)
O=c1[nH]c(=O)n([C@H]2C[C@H](O)[C@@H](CO)O2)cc1C(F)(F)F	NCOA3 inh 64.6, SRC1 inh 77.0
CCC(NC(=O)C1CCCN(c2ncccn2)C1)c1ccccc1 (configuration not stated)	none (no result: GalR3 antagonist, NCOA3 inh, LRH-1 inv ag, SRC1 inh)
COC(=O)[C@]12C[C@H](CC(=O)NCC3CCCCC3)C(=O)N(Cc3ccc(Cl)cc3Cl)C1=C[C@H](C(C)C)O[C@@H]2C1CC1	none (no result: GalR3 antagonist, NCOA3 inh, LRH-1 inv ag, SRC1 inh)
Cc1nn(C)c2ncc(C(=O)c3ccccc3O)cc12	none
CCCCn1c(CCl)nc2cc(S(=O)(=O)N3CCOCC3)ccc21	NCOA2 inhibitor 63.1
CCCOc1ccc(Cl)cc1CN1CCOCC1	none
O=C(O)C1CCCCC1C(=O)Nc1ccc2c(c1)OCCO2 (configuration not stated)	NCOA2 inhibitor 55
COc1ccc(-c2cn[nH]c2-c2ccc(O)cc2O)cc1	NCOA2 inhibitor 54
CN(c1c2c(nc3ncnn13)CCCC2)C1CCCCC1	none (no result: GalR3 antagonist, NCOA3 inh, LRH-1 inv ag, SRC1 inh)
CC(C)(C)c1ccc(-c2nnc(SCc3ccccc3)n2Cc2ccco2)cc1	none (no result: GalR3 antagonist, NCOA3 inh, LRH-1 inv ag, SRC1 inh)
O=S1(=O)CC(N2CCCC2)CN1 (configuration not stated)	none (no result: GalR3 antagonist, NCOA3 inh, LRH-1 inv ag, SRC1 inh)
CCOC(=O)CCSc1nc(C(C)(C)C)cc(C(F)(F)F)c1C#N	NCOA2 inhibitor 70
O=C(COCc1ccccc1)N1CC[C@H]2[C@H](CCCN2Cc2ccc(F)cc2)C1	none (no result: GalR3 antagonist, NCOA3 inh, LRH-1 inv ag, SRC1 inh)
CC(=O)CSc1nnc(-c2ccc3c(c2)OCO3)o1	none
O=C1C(Nc2ccccc2)=C(N2CCCCC2)C(=O)c2ccccc21	NCOA3 inh 68, LRH-1 inv ag 93
CCCC1CCC2(CC1)CCC2OC(=S)Nc1cccc(Cl)c1 (configuration not stated)	none (no result: GalR3 antagonist, NCOA3 inh, LRH-1 inv ag, NCOA2 inhibitor, SRC1 inh)
CNc1ccc2ncc(-c3cccc(C(=O)N(C)C)c3)n2n1	NCOA2 inhibitor 56, SRC1 inh 69
CCc1c(-c2ccccc2)ncn1Cc1cccc(-c2ccccc2)c1	none (no result: NCOA3 inh, SRC1 inh)
COc1ccc(Br)cc1/C=C/C(=O)Nc1ccc2ccccc2c1	none
O=C1C(=C(I)I)c2ccccc2-c2ccccc21	NCOA2 inhibitor 86
N#Cc1ccc(CSc2nnc(-c3cccnc3)n2-c2ccccc2)cc1	none
O=C(NCc1cccnc1)/C(=C\c1ccc(-c2ccc(Cl)c(Cl)c2)o1)S(=O)(=O)c1ccccc1	NCOA3 inh 85.5, NCOA2 inhibitor 61.2

Screening results as filed in PubChem.
